Source: PubChem BioAssay (National Center for Advancing Translational Sciences (NCATS))
Only some compounds are listed: those with a hit (about 3.9% of all), similar ones and a draw of the others.
USP2a block: qHTS Assay for Inhibitors of Ubiquitin-specific Protease USP2a Using CHOP2 as the Reporter; Ubiquitin carboxyl-terminal hydrolase 2 (Homo sapiens), O75604; USP2 core, Ub-CHOP2 coupled fluorogenic reporter, 485/531; Potency, µM (highest dose often 38.3 µM), for the others: at the top dose activity change, negative = inhibition, most hits filed as inhibitors; hit rate 0.01% among 330,000;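 note: potency is the fitted concentration of half-maximal effect; plate controls were DMSO wells for no effect and full inhibition by NEM control for full effect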
Target sequence (O75604 whole entry, looked up): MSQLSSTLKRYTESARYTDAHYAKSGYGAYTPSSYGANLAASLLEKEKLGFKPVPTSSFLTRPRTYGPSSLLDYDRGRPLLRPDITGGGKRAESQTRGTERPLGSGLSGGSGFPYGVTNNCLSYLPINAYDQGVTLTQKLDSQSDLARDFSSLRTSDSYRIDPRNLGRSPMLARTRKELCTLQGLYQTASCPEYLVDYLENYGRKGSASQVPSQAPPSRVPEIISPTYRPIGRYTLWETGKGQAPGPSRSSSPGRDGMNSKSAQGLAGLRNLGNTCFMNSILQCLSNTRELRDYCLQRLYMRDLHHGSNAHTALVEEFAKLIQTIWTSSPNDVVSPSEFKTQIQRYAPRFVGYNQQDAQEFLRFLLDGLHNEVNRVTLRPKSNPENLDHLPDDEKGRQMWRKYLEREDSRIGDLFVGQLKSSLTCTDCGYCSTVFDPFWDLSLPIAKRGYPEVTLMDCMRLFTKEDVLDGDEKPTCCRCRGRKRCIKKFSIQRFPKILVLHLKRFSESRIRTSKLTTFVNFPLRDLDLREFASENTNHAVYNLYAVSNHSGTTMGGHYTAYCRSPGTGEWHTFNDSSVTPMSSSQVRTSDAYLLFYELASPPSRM
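USP2 core (10nM final) preincubated 30min RT with compound in 20mM Tris-HCl pH 8.0, 2mM CaCl2, 2mM beta-mercaptoethanol, 0.05% CHAPS; 25nM Ub-CHOP2 plus 25nM reporter substrate added, fluorescence (Ex485/Em531) read after 60min.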
GALK inhibitor: qHTS Assay for Inhibitors of Human Galactokinase (GALK); AID 1868, 2009; hit rate 0.007% among 270,000; Potency, µM (titrated, usually from 57.5 µM), inactives show top-dose activity change, negative = inhibition, usual class: inhibitors; P51570; Purified GALK, Kinase-Glo residual ATP luminescence; note: potency is the fitted concentration of half-maximal effect; % is set by controls: 0 for no effect and ±100 for the full control effect
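GALK at 5 nM final was combined with compound, 35 uM ATP and 100 uM galactose in HEPES pH8.0 with MgCl2 and DTT. The reaction ran one hour at room temperature before luminescent ATP detection.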
D1 potentiator: Potentiators of Human D1 Dopamine Receptor: qHTS; D(1A) dopamine receptor (Homo sapiens), P21728; HEK293 TREx D1 cells, calcium flux, dopamine EC20 potentiation; potentiation, % at 10 µM; hit rate 0.036% among 360,000; AID 504651, 2011; in the data active = potentiation above about 30%; note: 0% is about no effect
D1 agonist: Allosteric Agonists of the Human D1 Dopamine Receptor: qHTS. hit rate 1% among 360,000. activation, % at 2 µM. HEK293 T-REx D1 cells, calcium flux, agonist mode. D(1A) dopamine receptor (Homo sapiens), P21728; in the data active = activation above about 30%; note: 0% is about no effect
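Inducible HEK293 T-REx D1 cells, force-coupled to calcium signalling, were plated at 4000 cells/well with tetracycline and held overnight at 30 C. After no-wash calcium dye loading, compound-evoked calcium rise over 180 s flagged agonists.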
D1 antag: Antagonist of Human D 1 Dopamine Receptor: qHTS; activity change, negative = inhibition, % at 10 µM; HEK293 TREx D1 cells, calcium flux, dopamine EC80; hits give low values; hit rate 3.2% among 360,000; in the data active = activity change below about -30%; note: % is set by controls: 0 for no effect and ±100 for the full control effect
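HEK293 T-REx cells expressing inducible, force-coupled D1 receptor; no-wash Ca dye, 30–90 min RT. Cmpd → 180 s read at 1 Hz → EC80 DA → 180 s read.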
Eya2 inh: qHTS Assay for Inhibitors of the Phosphatase Activity of Eya2; Protein phosphatase EYA2 (Homo sapiens), O00167; recombinant Eya2, OMFP fluorescence dephosphorylation (OMFP is methylfluorescein phosphate); Potency, µM (highest dose often 76.9 µM), inactives show top-dose activity, negative = inhibition, actives largely listed as inhibitors; hit rate 0.006% among 330,000; AID 488837, 2010; note: potency is the fitted concentration of half-maximal effect; % is set by controls: 0 for no effect and ±100 for the full control effect
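Eya2 protein (added as 0.2 uM solution) was preincubated with compound for 10 min at ambient temperature in 50 mM HEPES pH 7.5, 50 mM NaCl, 5 uM MgCl2, 0.05% BSA, 1 mM DTT. OMFP (added at 50 uM) then reacted 10 min; fluorescence read at 485/525 nm.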
The depositor's hits bear a star; ? = inconclusive; nt = no result given. Unless noted, calls come from the whole dose curve; as a rule, active = well fitted inhibition curve with a large enough effect; inconclusive = small, poorly fitted or top-dose-only effect, or effect the other way; inactive = flat fitted curve, though single readings scatter.

SMILES | USP2a block | GALK inhibitor | D1 potentiator | D1 agonist | D1 antag | Eya2 inh
O=C(CCNS(=O)(=O)c1ccc(Br)cc1)NC1CCC(O)CC1 (configuration not stated) | -5% | nt | -4 | 2 | -31* | -5%
N#Cc1ccc(Cl)cc1NC(=O)COC(=O)[C@H](CCC(N)=O)NC(=O)c1ccc(F)cc1 | 2% | nt | 1 | 2 | -32* | 5%
CN1CCN(C(CNC(=O)C(=O)Nc2ccc(Cl)cc2)c2cccnc2)CC1 (configuration not stated) | nt | nt | -2 | 17 | 16 | nt
C/C=C/c1ccc(OCC(=O)Nc2ccncc2)c(OC)c1 | 1% | -1% | -9 | 10 | -24 | 14%
COC(=O)c1ccc(Nc2ncnc3c2cnn3-c2cccc(C)c2)cc1 | 1% | nt | -12 | 1 | -38* | -3%
Cc1cccc(C)c1Nc1c(-c2ccsc2)nc2cccc(C)n12 | nt | nt | 3 | 0 | 6 | nt
CC(C(=O)Nc1cc(Cl)cc(Cl)c1)N1CCCC1 (configuration not stated) | 0% | -2% | -13 | 33* | -29 | 2%
Cc1cc(C)n(-c2ccc(C(=O)Nc3cc(S(=O)(=O)N(C)C)ccc3Cl)cc2)n1 | 3% | -2% | -6 | 4 | -30* | -3%
COc1ccc(CNC(=O)Cc2csc3nc(-c4ccc(C)cc4)cn23)cc1 | nt | nt | -2 | 0 | -5 | nt
CC(C)C[C@H]1CN=C(Nc2ccccc2)N1CCc1ccc(F)cc1 | 0% | nt | 1 | 234* | -32* | -19%
CN1CCc2sc(NC(=O)Cc3ccccc3)c(C(=O)Nc3ccc(Cl)cc3)c2C1 | nt | nt | -6 | 23 | -53* | nt
COc1ccc(N2CC(NC(=O)/C=C\c3ccccc3)CC2=O)cc1OC (configuration not stated) | nt | nt | 2 | -5 | nt | nt
O=C(COc1ccccc1)NCC1(N2CCCCC2)CCCCC1 | 2% | -1% | 3 | -1 | -66* | -6%
O=C(CCn1c(=O)c2cccn2c2ccc(F)cc21)NCc1ccccc1F | nt | nt | -6 | -1 | -69* | nt
CC(C)CC1=NN2C(=N)/C(=C\c3coc4ccccc4c3=O)C(=O)N=C2S1 | ? | -6% | -4 | 61* | 1 | ?
O=C(CNC(=O)c1ccc(Cl)cc1)OCc1cc(=O)n2ccsc2n1 | nt | nt | 2 | 2 | 0 | nt
Cc1ccc(-n2cnc3cc(C(=O)NCc4ccccc4Cl)ccc32)c(C)c1 | nt | nt | -2 | 0 | -1 | nt
CCCCNC(=O)Cn1nc(N2CCN(c3ccccc3OC)CC2)ccc1=O | nt | nt | -1 | 1 | -42* | nt
Cc1ccccc1CS(=O)(=O)c1nnc([C@H](Cc2ccccc2)NC(=O)OC(C)(C)C)o1 | -5% | 1% | -11 | 20 | -38* | -3%
Cc1ccccc1CNC(=O)C1CCCCN1S(=O)(=O)c1ccc(F)cc1 (configuration not stated) | nt | nt | -6 | 0 | -32* | nt
Cc1ccc(N2C(=O)CSC23C(=O)N(CC(=O)NCCc2ccccc2)c2ccccc23)cc1C (configuration not stated) | nt | nt | -2 | 4 | 1 | nt
CCN(CC)S(=O)(=O)c1ccc(Cl)c(C(=O)NC2CCN(Cc3ccccc3)CC2)c1 | 5% | nt | -5 | 6 | -8 | ?
COC(=O)Cn1c(=O)c2c(nc3n2CCN3c2cccc(C)c2)n(C)c1=O | nt | nt | 0 | 4 | 6 | nt
CN(C)CCCNC(=S)Nc1ccc(Oc2ccccc2)cc1 | 0% | -1% | -9 | 12 | -22 | -3%
COc1ccc(NC(=O)CSc2nnc3scc(-c4ccc(Cl)cc4)n23)cc1 | nt | nt | -3 | 4 | -7 | nt
SMILES | USP2a block | GALK inhibitor | D1 potentiator | D1 agonist | D1 antag | Eya2 inh
CCOC(=O)N1CCc2c(sc3c2C(=O)NC(c2ccc(C(=O)OC)cc2)N3)C1 (configuration not stated) | nt | nt | 1 | -2 | 2 | nt
CCN(CC)CC#CCC(O)(c1ccccc1)c1ccccc1 | 2% | 5% | -1 | 4 | 6 | -2%
COc1cc(-c2nc3ncccn3c2Nc2ccc(C)cc2C)ccc1O | nt | nt | 0 | 29 | -9 | nt
O=C1c2ccccc2S(=O)(=O)N1CC1CC(c2ccccc2)=NO1 (configuration not stated) | 0% | 7% | -6 | 0 | -34* | -10%
CC(Oc1ccc(C(=O)c2ccccc2)cc1)C(=O)Nc1ccc(S(N)(=O)=O)cc1 (configuration not stated) | 0% | 4% | -1 | 38* | -6 | -5%
O=C1N(Cc2cccc(Cl)c2)C[C@@H]2C[C@@H](c3cccc4ncccc34)N3CCC[C@@]123 | 0% | 0% | -4 | 3 | -35* | 2%
CC(C)NC(=O)CCSc1nc(-c2ccc3c(c2)OCO3)cc(C(F)(F)F)n1 | nt | nt | -5 | 3 | -12 | nt
CC(=O)NNC(=S)NC(=O)C(c1ccccc1)c1ccccc1 | -3% | 5% | -2 | 1 | -2 | 15%
COC(=O)c1ccc(NC(=O)COC(=O)c2nc3nccc(C)n3n2)cc1 | 0% | -1% | -2 | 4 | -35* | -4%
Cc1c(C(=O)Nc2ccc(C(C)C)cc2)sc2nc[nH]c(=O)c12 | nt | nt | -2 | 0 | -5 | nt
Nc1c(-c2nc(-c3ccc4c(c3)OCO4)cs2)c2ccccn2c1C(=O)c1ccccc1 | nt | nt | 1 | 0 | -41* | nt
CC(=O)Nc1ccccc1-c1nc2ccccc2n(C(C)C(=O)Nc2cccc(C)c2C)c1=O (configuration not stated) | nt | nt | -2 | 0 | -6 | nt
Nc1ccc2nc(-c3ccccc3)c(-c3ccccc3)nc2c1 | -3% | 0% | 9 | 61* | 0 | 2%
Cc1ccc(CN=c2c([N+](=O)[O-])nn(-c3cccc(Cl)c3)n2O)cc1 | 8% | -1% | -5 | 4 | -34* | -5%
CCCC/C(O)=C1\C(=O)CC(C)(C)CC1=Nc1ccc(OC)cc1 | 2% | 2% | -2 | 1 | 15 | -12%
CCOc1ccc(-c2cnc(NCc3cccc(Cl)c3)n2C)cc1 | nt | nt | -3 | 0 | 18 | nt
Cc1cccc(C)c1OCCCCn1c(C2CC(=O)N(c3ccc(F)cc3)C2)nc2ccccc21 (configuration not stated) | nt | nt | 0 | 36* | -10 | nt
Cc1cccc(Cn2c(SCc3ccc(C(=O)NCCc4ccccc4)cc3)nc3ccncc32)c1 | nt | nt | -4 | 9 | -12 | nt
CCOc1ccc(-n2nc3c(=O)[nH]nc(C)c3c2C)cc1 | 3% | 2% | 0 | 0 | -60* | 0%
Cc1ccc(NC(=O)c2cnn(-c3ccccc3)c2C)c(C)c1 | 0% | -2% | -7 | 7 | -58* | -3%
CCC(CC)C(=O)Nc1cccc(-c2cn3cccnc3n2)c1 | nt | nt | 4 | 3 | -34* | nt
